test system: PPARg:RXRa 270nM:90nM, anti-RXR (NR concentration 270 nM, RXRa partner concentration 90 nM); experiment: PBM binding z-score (relative to random genomic background probes); higher = stronger binding; sequences stand for … in GC…GCGATTGACAGCGTAGAATGAAGG
In short: (§1)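 Antibodies against each partner of ligand-free nuclear receptor dimers (one per run) detected binding on custom Agilent 4×180K protein-binding microarrays after 1 h incubation. The double-stranded probes had 34-nt variable regions carrying direct-repeat seeds, single-nucleotide variants, half-site ablations and random human genomic background sequences. Binding z-scores, from regression-normalized fluorescence, use the random background probes as reference.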

| Sequence | PBM binding z-score |
| --- | --- |
| CGTCCAAGGTCATAGGAGATCAGTGAAGACAGAT | 4.9 |
| CCTTACGGGTCAAGGCTATAGCACGGGTGGTACG | 4.41 |
| CGAACGAGGGCATGAGTTGATAGCAAATGCCGAT | 1.57 |
| CCAGACAGGTGAGAAGGTAACTCCGCCTCGATTA | 0.504 |
| TCTACTAGTTGATTAGGGCAACCGAAACAGCGGA | 1.66 |
| GAGACAGGGTCAAGGCCAGAGTACGCGTATTGAT | 4.73 |
| TCTAGTTGGTCACGGAGGTCACTCACGACGGGTA | 3.55 |
| CTCGAAAGGTCGGTTGAGGTGTGTATACGGATAA | 0.619 |
| CCTACTGGGCCATTCAGAGTTCATTGATCATATG | 1.61 |
| CAGCCTAGGTTAGGGCCAGTATAGGAGGAACGTT | -0.361 |
| GCGACTGGGGCCAAGCAGGTTACCATAAGGTTGG | -0.27 |
| CGAACGAGGGCATGAGTTGATGGCAAATGCCGAT | 1.34 |
| GGAACGATGGCAAGTTGATAGCAGAGTTTGATGG | -0.873 |
| CGTCCAAGGTCAAAGGTCAGTCAAGAGATGACGG | 8.99 |
| CGTCCAAGGTCAAAGGTCAGTGCAGAGATGACGG | 9.08 |
| CCTTCTGGGCCAAAGGTCATTGATTCCAATGCTC | 10.2 |
| TTTTGTAGATCAAGCAGGTTAAGAAAGCCTGAGT | 0.238 |
| AAGACAGGGTCATCGTAGGCCAGAGTACGCACAG | 5.77 |
| GCTAGCAGGCCATTTAGGTCACTCAATGACGGGC | 0.498 |
| AATACAGGGTCACTAGGCCAGAGTTGGTACGAAT | 6.63 |

| Sequence | PBM binding z-score |
| --- | --- |
| TCATATAGGTAATACAGGTGAAAGTGGGCATCTA | 3.18 |
| CGAACTAGGTCTAGGACAGTGAATCTCCGCACGC | -0.367 |
| GCATATAGGTAATACCAGGTGAAAGTCCGATTGT | 1.19 |
| TCAGAAAGGTGAAGGTAACTCAGGTACGCAGTCG | 3.44 |
| GGAACGAGGGCATACGAGTTGATAGCATGGCGAT | 0.666 |
| AGAATGAGGTTACCGAAGATCAGGGAAACGCTTG | 3.26 |
| CCGACTGGGGCAGAAAGGTAACCATACCATCCGG | 1.25 |
| AGTCACAGTTCACTAGGTAACGTAAGATTCAGCT | 3.17 |
| GATCGGAGGACAAGGTCAGAGCTTTGTCCGTAGA | 2 |
| CTCGAAAGGTCGGTTGAGGCGAGTATACGGATAA | 0.752 |
| ACAGACAGGTGTTGAAGGTAACTCAGGCTATCAT | -0.232 |
| GTACCAAGGTGAATAGGTCATTGATGAGTAGGCG | 3.52 |
| AGAATAAGGTTATTAAGATCAGGGAATTGCGGTC | 1.67 |
| ATTTCTAGGTAAAGATAGTTCAGTGAATGCAAAT | 1.27 |
| CGAACTAGGTCAAGGACTGTGAATCTCCGCACGC | 6.47 |
| TCTTGTAGATCAACAGGAGGTTAAGAATGATCGA | 1.52 |
| CGTCCAAGGTCAATGCTTGGTCAGTGAAAGCATT | 4 |
| CCTATTAGTCGACCATAAGGGCAACCGAAGCTCG | 0.353 |
| TATACAGGGTCAAAGGCGAGAGTACGAATGTCGA | 6.81 |
| TCTTGTAGATCAATAGAGGTTAAGGAAGTGCGCT | 1.99 |

test system: PPARg:RXRa 30nM:10nM, anti-RXR (NR concentration 30 nM, RXRa partner concentration 10 nM); experiment: as above
In short: as §1

| Sequence | PBM binding z-score |
| --- | --- |
| CGTCCAAGGTCATAGGAGATCAGTGAAGACAGAT | 2.45 |
| CCTTACGGGTCAAGGCTATAGCACGGGTGGTACG | 1.45 |
| CGAACGAGGGCATGAGTTGATAGCAAATGCCGAT | 0.0506 |
| CCAGACAGGTGAGAAGGTAACTCCGCCTCGATTA | -0.516 |
| TCTACTAGTTGATTAGGGCAACCGAAACAGCGGA | 3.06 |
| GAGACAGGGTCAAGGCCAGAGTACGCGTATTGAT | 1.4 |
| TCTAGTTGGTCACGGAGGTCACTCACGACGGGTA | 3.29 |
| CTCGAAAGGTCGGTTGAGGTGTGTATACGGATAA | -0.0568 |
| CCTACTGGGCCATTCAGAGTTCATTGATCATATG | 0.0346 |
| CAGCCTAGGTTAGGGCCAGTATAGGAGGAACGTT | -0.521 |
| GCGACTGGGGCCAAGCAGGTTACCATAAGGTTGG | -0.91 |
| CGAACGAGGGCATGAGTTGATGGCAAATGCCGAT | -0.207 |
| GGAACGATGGCAAGTTGATAGCAGAGTTTGATGG | -0.448 |
| CGTCCAAGGTCAAAGGTCAGTCAAGAGATGACGG | 7.83 |
| CGTCCAAGGTCAAAGGTCAGTGCAGAGATGACGG | 8.16 |
| CCTTCTGGGCCAAAGGTCATTGATTCCAATGCTC | 10.6 |
| TTTTGTAGATCAAGCAGGTTAAGAAAGCCTGAGT | 0.224 |
| AAGACAGGGTCATCGTAGGCCAGAGTACGCACAG | 2.38 |
| GCTAGCAGGCCATTTAGGTCACTCAATGACGGGC | -0.134 |
| AATACAGGGTCACTAGGCCAGAGTTGGTACGAAT | 3.71 |

| Sequence | PBM binding z-score |
| --- | --- |
| TCATATAGGTAATACAGGTGAAAGTGGGCATCTA | 4.26 |
| CGAACTAGGTCTAGGACAGTGAATCTCCGCACGC | -0.539 |
| GCATATAGGTAATACCAGGTGAAAGTCCGATTGT | 0.303 |
| TCAGAAAGGTGAAGGTAACTCAGGTACGCAGTCG | 4.63 |
| GGAACGAGGGCATACGAGTTGATAGCATGGCGAT | 0.135 |
| AGAATGAGGTTACCGAAGATCAGGGAAACGCTTG | 1.19 |
| CCGACTGGGGCAGAAAGGTAACCATACCATCCGG | -0.0627 |
| AGTCACAGTTCACTAGGTAACGTAAGATTCAGCT | 1.06 |
| GATCGGAGGACAAGGTCAGAGCTTTGTCCGTAGA | -0.141 |
| CTCGAAAGGTCGGTTGAGGCGAGTATACGGATAA | -0.191 |
| ACAGACAGGTGTTGAAGGTAACTCAGGCTATCAT | -0.26 |
| GTACCAAGGTGAATAGGTCATTGATGAGTAGGCG | 1.55 |
| AGAATAAGGTTATTAAGATCAGGGAATTGCGGTC | 0.45 |
| ATTTCTAGGTAAAGATAGTTCAGTGAATGCAAAT | 0.883 |
| CGAACTAGGTCAAGGACTGTGAATCTCCGCACGC | 4.05 |
| TCTTGTAGATCAACAGGAGGTTAAGAATGATCGA | 2.59 |
| CGTCCAAGGTCAATGCTTGGTCAGTGAAAGCATT | 0.746 |
| CCTATTAGTCGACCATAAGGGCAACCGAAGCTCG | -0.22 |
| TATACAGGGTCAAAGGCGAGAGTACGAATGTCGA | 3.94 |
| TCTTGTAGATCAATAGAGGTTAAGGAAGTGCGCT | 3.04 |

Source: the supplement of paper PMC6555819
